Laboratory results as given in PubChem BioAssay.
Values without a mark were called inactive. How the calls were made is not given here.

tested on: Aerobactin synthetase IucA (Klebsiella pneumoniae hvKP1); experiment: Biochemical IucA enzyme inhibition primary screen of the Spectrum library (AID 1346200); conditions: malachite green pyrophosphate, A620, at 8 µM, hits give low values;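 further: 100% = wells without compound and 0% = wells lacking enzyme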

SMILES	activity remaining
COc1cc(C(=O)O[C@H]2CC[C@@]3(C)[C@@H]4CC[C@H]5[C@]6(O)C[C@H](O)[C@@]7(O)[C@@H](CN8C[C@@H](C)CC[C@H]8[C@@]7(C)O)[C@]6(O)C[C@@]53OC24O)cc(OC)c1OC	123%
O=C(O[C@@H]1Cc2c(O)cc(O)cc2O[C@@H]1c1cc(O)c(O)c(O)c1)c1cc(O)c(O)c(O)c1	113%
CN(C)CCCO[C@H]1[C@@H](C(O)CO)OC2OC(C)(C)O[C@@H]21 (stereo not given in full)	95%
OCC(O)CN1CCN(c2ccccc2)CC1 (stereo not given)	107%
CC(C)Cc1ccc(C(C)C(=O)O)cc1 (stereo not given)	90.9%
Nc1nc(N)c2nc(CNc3ccc(C(=O)NC(CCC(=O)O)C(=O)O)cc3)cnc2n1 (stereo not given)	102%
CC(=O)O[C@H]1CC[C@@]2(C)C(C[C@H](OC(C)=O)[C@@]3(C)C4=CC(=O)OC(c5ccoc5)[C@]4(C)CCC23)C1(C)C (stereo not given in full)	119%
CC1CC[C@@]2(OC1)O[C@H]1CC3C4CC[C@@H]5C[C@@H](O)CC[C@]5(C)C4CC[C@]3(C)[C@H]1[C@@H]2C (stereo not given in full)	111%
COC(=O)[C@]1(C)CC[C@]2(C)CC[C@]3(C)C4=CCc5c(cc(O)c(O)c5C)[C@]4(C)CC[C@@]3(C)C2C1 (stereo not given in full)	106%
O=C(Oc1cc(OC(=O)c2ccccc2)c2c(c1)O[C@H](c1ccc(OC(=O)c3ccccc3)c(OC(=O)c3ccccc3)c1)[C@@H](OC(=O)c1ccccc1)C2)c1ccccc1	106%
O=C(O[C@@H]1Cc2c(O)cc(O)cc2O[C@@H]1c1cc(O)c(=O)c2c(O)c(O)cc([C@H]3Oc4cc(O)cc(O)c4C[C@H]3OC(=O)c3cc(O)c(O)c(O)c3)c2c1)c1cc(O)c(O)c(O)c1	108%
Cc1cc(=O)c2c(O)cc(O)c(C)c2o1	99.3%
O=C1C=CC2=C3c4cc(O)c(O)cc4C[C@@]3(O)COC2=C1	120%
O=c1[nH]cnc2c1ncn2C1O[C@H](CO)[C@@H](O)[C@H]1O (stereo not given in full)	112%
COC(=O)C[C@H]1C(C)(C)C(=O)[C@@H]2CC3C4=CC(=O)O[C@@H](c5ccoc5)[C@]4(C)CCC3C1(C)C2=O (stereo not given in full)	120%
CC(C)CCCC(C)N (stereo not given)	121%
COC(=O)C[C@@H]1C2(C)C(=O)[C@@H](CC3=C4C=C(OC)O[C@@H](c5ccoc5)[C@]4(C)CCC32)[C@H](O)C1(C)C (stereo not given in full)	93.6%
Nc1nc(=S)c2[nH]cnc2[nH]1	121%
CN1CCC(=C2c3ccccc3CCc3sccc32)CC1	123%
CCC(=O)c1c(O)cc(O)cc1O	116%

SMILES	activity remaining
CCn1cc(C(=O)O)c(=O)c2cnc(N3CCCC3)nc21	105%
O=C(O)CCC(=O)Nc1ccc(S(=O)(=O)Nc2nccs2)cc1	116%
COc1cc(OC)c2c(=O)c(O)c(-c3ccc(OC)c(OC)c3)oc2c1	107%
CCOC(=O)CCC(=O)O[C@H]1[C@H](O[C@@H]2[C@@H](C)[C@H](O[C@H]3C[C@@](C)(OC)[C@@H](O)[C@H](C)O3)[C@@H](C)C(=O)O[C@H](CC)[C@@](C)(O)[C@H](O)[C@@H](C)C(=O)[C@H](C)C[C@@]2(C)O)O[C@H](C)C[C@@H]1N(C)C	113%
CC(=O)O[C@H]1C[C@@H](O)C(C)(C)C2C[C@@H](OC(C)=O)[C@]3(C)C(CC[C@@]4(C)[C@H](c5ccoc5)OC(=O)C5OC543)[C@]21C (stereo not given in full)	104%
COc1cc(OC)c2c(=O)c(-c3ccc4c(c3)OCO4)coc2c1	98%
O=C(O)c1cccnc1	120%
C#C[C@]1(OC(C)=O)CCC2C3CCC4=CC(=O)CC[C@@H]4C3CC[C@@]21C (stereo not given in full)	93%
CC(=O)N[C@@H](Cc1c[nH]c2ccccc12)C(N)=O	122%
CC12CCCC(O)(C1)C1CC(C)(C)C1CC2 (stereo not given)	91.8%
O=C(CC(=O)c1ccccc1)c1ccccc1	101%
NC(=O)c1ncn(C2O[C@H](CO)[C@@H](O)[C@H]2O)c1N (stereo not given in full)	99.1%
C/C=C(\C)C(=O)O[C@@H]1c2c(ccc3ccc(=O)oc23)OC(C)(C)[C@@H]1OC(C)=O	87%
NC[C@@H]1O[C@H](O[C@@H]2[C@@H](CO)OC(O[C@@H]3[C@@H](O)[C@H](N)C[C@H](N)[C@H]3OC3O[C@H](CN)[C@@H](O)[C@H](O)[C@H]3N)[C@@H]2O)[C@H](N)[C@@H](O)[C@@H]1O (stereo not given in full)	99.1%
O=C(O)c1cc(=O)c(O)c2c(O)c(O)c(O)cc2c1	104%
OCc1c[nH]c2ccccc12	118%
C#CCCCCCCCCCCCc1ccco1	113%
CC(=O)O[C@]1(C(C)=O)CCC2C3C[C@H](C)C4=CC(=O)CC[C@]4(C)C3CC[C@@]21C (stereo not given in full)	95.7%
C[C@H]1C(=O)CCC2[C@]3(C)CC[C@@]4(C)C5CC(C)(C)CC[C@]5(C)CC[C@]4(C)C3CC[C@@]21C (stereo not given in full)	105%
Nc1c2ccccc2nc2ccccc12 (tested in a mixture with another compound)	112%
